± gives the uncertainty stated by the source.
Each compound was assayed on THP-1 (assay: CD54 surface expression induction over DMSO control (% over DMSO); higher = stronger dendritic cell activation). Details: exposure time: 24 h.
Protocol: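 hCLAT-like CD54 and CD86 surface expression on THP1 cells after 24 h exposure at a single concentration (highest non-cytotoxic concentration, or 100-200 µM if not cytotoxic). Flow cytometry (iQue) was run on 5,000 live cells.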

`CCCCCCCCCCCCOCCO` [2-(Dodecyloxy)ethanol] (200 µM) and `CCCCCCCCCCCCCCCC[N+](C)(C)Cc1ccccc1` [Benzylhexadecyldimethylammonium chloride] (10 µM) are within error of each other in “CD54 surface expression induction” value: 34.2 ± 20 for the first, 20.1 ± 7.5 for the second.

`O=[N+]([O-])c1cc(N(CCO)CCO)ccc1NCCO` (200 µM) and `O=C1c2cccc(O)c2C(=O)c2c(O)cc(CO)cc21` [Aloe-emodin] (100 µM) are within error of each other in “CD54 surface expression induction” value: 3.92 ± 4.8 for the first, 24.6 ± 18 for the second.

First: CC(C)=CCC/C(C)=C\CO [(2Z)-3,7-Dimethylocta-2,6-dien-1-ol] (200 µM)
Second: CC(C)=CCC1C(=O)N(c2ccccc2)N(c2ccccc2)C1=O [Feprazone] (200 µM)
The “CD54 surface expression induction” value of the first is lower: -9.15 ± 2.5 for the first, 62.3 ± 3 for the second.

Compared with `CCCCc1ccc2[nH]c(NC(=O)OC)nc2c1` [Parbendazole*] (200 µM), `CCCOc1ccc2[nH]c(NC(=O)OC)nc2c1` [Oxibendazole] (100 µM) is lower in “CD54 surface expression induction” value: 262 ± 39 for the first, -37.7 ± 6.7 for the second.

`CCCCC1C(=O)N(c2ccccc2)N(c2ccc(O)cc2)C1=O` (stereo not given) [Oxyphenbutazone] (10 µM) and `Cc1ccc(O)c(-n2nc3ccccc3n2)c1` [2-(2H-Benzotriazol-2-yl)-4-methylphenol] (100 µM) are within error of each other in “CD54 surface expression induction” value: 2.37 ± 6.7 for the first, 3.46 ± 3.3 for the second.

First: CCN(CC)CCOc1ccc2c(c1)C(=O)c1cc(OCCN(CC)CC)ccc1-2 [Tilorone] (200 µM)
Second: Cc1cc(C2(c3cc(C)c(O)cc3C)OS(=O)(=O)c3ccccc32)c(C)cc1O [p-Xylenol blue] (200 µM)
The “CD54 surface expression induction” value of the first is higher: 79.8 ± 17 for the first, 8.91 ± 6.7 for the second.

First: Oc1c(I)cc(Cl)c2cccnc12 [Clioquinol] (100 µM)
Second: Cc1ccc(O)c2ncccc12 [Tiliquinol] (10 µM)
The “CD54 surface expression induction” value of the first is higher: 141 ± 67 for the first, 26.6 ± 6.2 for the second.

For `O=C(O)Cn1c(C(=O)Nc2nc(-c3ccccc3Cl)cs2)cc2ccccc21` [Lintitript] (100 µM), the “CD54 surface expression induction” value was 1.24 ± 1.1.

Reference: the supplement of paper PMC10933113
